From PubChem BioAssay (NCATS)
Inconclusive results are not listed. Where a call stands in place of a potency, no number is given. The source made the active and inactive calls. The call rests on the fitted dose curve; in most records, active means well fitted inhibition curve with a large enough effect; inconclusive means small, poorly fitted or top-dose-only effect; inactive means flat fitted curve, though single readings scatter.

molecular target: Calcium and integrin-binding protein 1 (Homo sapiens) (UniProt Q99828); experiment: Primary qHTS for Identification of Calcium Integrin Binding Protein 1 (CIB1) Competitor (AID 1508620); details: CIB1-GST / FITC-alphaIIb peptide fluorescence polarization; series mostly up to 114 µM; further: top concentration of the series differs between compounds
Outline: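 Fluorescence polarization competition: GST-tagged CIB1 (1 uM final) preincubated with compound 15 min at room temperature, then FITC-labelled alphaIIb peptide (100 nM final) added. After 15 min at room temperature, polarization read at Ex 480/Em 540.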

Chain of Calcium and integrin-binding protein 1 (Homo sapiens) (Q99828 whole entry, looked up): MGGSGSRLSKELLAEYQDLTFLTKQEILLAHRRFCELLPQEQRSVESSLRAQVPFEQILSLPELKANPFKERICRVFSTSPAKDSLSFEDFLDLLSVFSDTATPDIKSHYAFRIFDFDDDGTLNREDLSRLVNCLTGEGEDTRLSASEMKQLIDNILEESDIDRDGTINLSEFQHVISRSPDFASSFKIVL

| SMILES | Potency |
| --- | --- |
| c1ccc(-n2cc(-c3nnc4n3CCCCC4)c3ccccc32)cc1 | inactive |
| CC(C)c1ccccc1-c1ncc(F)c(NC2(c3ccc(-c4cccnc4)cc3)CC2)n1 | inactive |
| COc1ccc(C(=O)Nc2ccc(-c3nc4ccccc4[nH]3)cc2)cc1C(F)(F)F | inactive |
| COc1ccc(O)c(-c2nc3ccccc3c(=O)n2Cc2ccccc2)c1 | inactive |
| Nc1nnc(-c2cccc3ccccc23)o1 | inactive |
| O=C1Nc2ccccc2/C1=C/c1cc(Cl)c(O)c(Cl)c1 | inactive |
| N#Cc1ccccc1S(=O)(=O)N1CCN(S(=O)(=O)c2ccc3c(c2)OCCO3)CC1 | inactive |
| Cc1cc(C)nc(NC(=S)N2CCN(c3ccc4nccn4c3)CC2)c1 | inactive |
| Cc1ccc(-c2ccc(CNc3nc(-c4ccccc4C(C)C)ncc3F)cc2)cn1 | inactive |
| CC(=O)N1c2ccc(S(=O)(=O)Nc3ccc(C)c(C)c3)cc2CC1C (stereo not given) | inactive |
| O=C(Nc1cccc(-c2nn3c(=O)cc(N4CCNCC4)nc3s2)c1)c1ccncc1 | inactive |
| CN(C)c1cccc(-c2nc(N3CCC(C(N)=O)CC3)ncc2F)c1 | inactive |
| Cn1c2cc(Br)sc2c2cnn(Cc3c(F)cccc3F)c(=O)c21 | inactive |
| O=c1c2ccc(F)cc2nc2sc(Nc3ccc4c(c3)CCC4)nn12 | inactive |
| O=C1c2ccccc2C(=O)N1c1ccc2ncccc2c1 | inactive |
| COc1ccc(C2=Nn3c(nnc3-c3cc(OC)ccc3OC)SC2)cc1 | inactive |
| O=C(CSc1nnc(-c2cccc(S(=O)(=O)N3CCCC3)c2)n1-c1ccccc1)Nc1ccc(F)cc1 | inactive |
| CC(C)(C)OC(=O)N1CCN(c2ccc(NCc3ccc(-c4cccc([N+](=O)[O-])c4)o3)cc2)CC1 | inactive |
| CN(CC(F)(F)F)c1nc(NCc2ccc(-c3cccnc3)cc2)c2ccccc2n1 | inactive |
| Cc1cc2c(s1)c1c(C)nn(Cc3ccccc3F)c(=O)c1n2C | inactive |

| SMILES | Potency |
| --- | --- |
| CC(=O)Nc1sc2c(c1-c1nc3ccccc3s1)CNCC2 | inactive |
| CCOc1ccccc1-c1nnc2n1N=C(c1cc(OC)cc(OC)c1)CS2 | inactive |
| Cc1ccc(OCCn2c(CCNC(=O)CCc3ccc(N)cc3)nc3ccccc32)cc1 | inactive |
| O=C1Nc2ccccc2/C1=C\c1ccc(O)cc1 | inactive |
| O=C1c2ccccc2C(=O)N1C1CCCCC1 | inactive |
| CCOC(=O)CC(=O)Nc1ncnc2c1C(c1ccccc1)c1c(ccc3ccccc13)O2 (stereo not given) | inactive |
| O=C(Oc1cccnc1)c1cccs1 | inactive |
| Cn1c2cc(Br)sc2c2cnn(Cc3c(F)cccc3Cl)c(=O)c21 | inactive |
| O=C(Cn1cc(CNC(=O)C2CCCCC2)nn1)Nc1cc(C(F)(F)F)ccc1Cl | inactive |
| N#Cc1nc(NCC(F)F)nc(Nc2cc(F)cc(F)c2)n1 | inactive |
| O=C(O)c1ccc2c(c1)C(=O)N([C@H](Cc1ccc(C(F)(F)F)cc1)C(=O)O)C2=O | inactive |
| Cc1nc(-c2ccccc2)oc1-c1ccc2ncnc(NCCc3cnc[nH]3)c2c1 | inactive |
| Cn1c2cc(C#N)sc2c2cnn(Cc3ccccc3F)c(=O)c21 | inactive |
| CCc1ccc(-c2nn3c(C)nnc3s2)cc1NC(=O)c1ccc(-c2cccc(Cl)c2)o1 | inactive |
| COc1cccc(C2c3c(ncn(-c4ccccc4OC)c3=N)Oc3ccc4ccccc4c32)c1 (stereo not given) | inactive |
| NC(=O)C1CCN(c2nc(-c3ccc(F)cc3)cs2)CC1 | inactive |
| Cc1ccc(NS(=O)(=O)c2cc3c(cc2NC(C)C)NC(=O)CC3)cc1C | inactive |
| COc1ccc([S+](=O)([O-])Nc2ccc(-c3nc4ccccc4[nH]3)cc2)cc1OC | inactive |
| O=C1CCc2cc(S(=O)(=O)Nc3cccc(Br)c3)ccc2N1 | inactive |
| COc1cc(OC)c(C(CC(=O)N2CC(C)CC(C)C2)c2ccc3c(c2)OCO3)c(OC)c1 (stereo not given) | inactive |
